Assay results: PubChem BioAssay (NCATS)
Results filed as inconclusive are left out. Where a call stands in place of a potency, no number is given. Activity calls are given as the source filed them. Calls follow the shape of the dose curve; as a rule, active = well fitted curve in the direction sought with a large enough effect; inconclusive = small, poorly fitted or top-dose-only effect, or another doubt; inactive = no such curve, though single readings can be large; an effect the other way counts as inactive or inconclusive.

What was measured:
[1] = Quantitative High-Throughput drug screen in 47 multiple myeloma cell lines against the NCATS MIPE library collection: FR4_PLB cell viability assay (AID 1918924; also: nearly all actives have a fitted effect of over 35% in size)
How it was run: (§1)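 Myeloma cells (500 per well) were exposed to MIPE 4.0 compounds by pin transfer and incubated 48 hours at 37C, 5% CO2. Viability was read as ATP by CellTiter-Glo luminescence, normalised to DMSO (100%) and media-only (0%) wells.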

[2] = Quantitative High-Throughput drug screen in 47 multiple myeloma cell lines against the NCATS MIPE library collection: EJM_DSMZ cell viability assay (AID 1918926; also: nearly all actives have a fitted effect of over 30% in size)
How it was run: (§2)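 Steps: seed 500 cells per well; pin-transfer MIPE 4.0 library; incubate 48 h at 37C, 5% CO2, humidified; add CellTiter-Glo, 5 min room temperature; read luminescence.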

[3] = Quantitative High-Throughput drug screen in 47 multiple myeloma cell lines against the NCATS MIPE library collection: AMO1_DSMZ cell viability assay (AID 1918927; also: nearly all actives have a fitted effect of over 30% in size)
How it was run: as §2

[4] = Quantitative High-Throughput drug screen in 47 multiple myeloma cell lines against the NCATS MIPE library collection: ARD_JJKsccE7 cell viability assay (AID 1918929)
How it was run: as §2

[5] = Quantitative High-Throughput drug screen in 47 multiple myeloma cell lines against the NCATS MIPE library collection: Karpas620_DSMZ cell viability assay (AID 1918959); also: nearly all actives have a fitted effect of over 30% in size
How it was run: as §1

[6] = Quantitative High-Throughput drug screen in 47 multiple myeloma cell lines against the NCATS MIPE library collection: KMM1_JCRB cell viability assay (AID 1918960); also: nearly all actives have a fitted effect of over 30% in size
How it was run: (§3)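 CellTiter-Glo luminescence after 48 h exposure gives viability, scaled between DMSO-only (100%) and media-only (0%) controls. Library compounds are pinned onto 500 myeloma cells per well, incubated at 37C with 5% CO2.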

[7] = Quantitative High-Throughput drug screen in 47 multiple myeloma cell lines against the NCATS MIPE library collection: Karpas417_ECACC cell viability assay (AID 1918961); conditions: Karpas417 myeloma viability, CellTiter-Glo ATP luminescence, 48 h; viability (% of DMSO): at 45.8 µM (top of the series)
How it was run: (§4)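 CellTiter-Glo ATP luminescence gave viability after 48 h compound treatment at 37C of 500 multiple myeloma cells per well. Normalisation used DMSO-only wells as 100% and media-only wells as 0% viability; primary qHTS of approved and investigational drugs.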

[8] = Quantitative High-Throughput drug screen in 47 multiple myeloma cell lines against the NCATS MIPE library collection: JIM1_ECACC cell viability assay (AID 1918964)
How it was run: as §2

[9] = Quantitative High-Throughput drug screen in 47 multiple myeloma cell lines against the NCATS MIPE library collection: INA6_PLB cell viability assay (AID 1918965; also: nearly all actives have a fitted effect of over 55% in size)
How it was run: as §4

[10] = Quantitative High-Throughput drug screen in 47 multiple myeloma cell lines against the NCATS MIPE library collection: KHM11_PLB cell viability assay (AID 1918962); also: nearly all actives have a fitted effect of over 35% in size
How it was run: as §1

[11] = Quantitative High-Throughput drug screen in 47 multiple myeloma cell lines against the NCATS MIPE library collection: JIM3_ECACC cell viability assay (AID 1918963; also: nearly all actives have a fitted effect of over 35% in size)
How it was run: as §1

[12] = Quantitative High-Throughput drug screen in 47 multiple myeloma cell lines against the NCATS MIPE library collection: JJN3_DSMZ cell viability assay (AID 1918966; also: nearly all actives have a fitted effect of over 50% in size)
How it was run: as §2

[13] = Quantitative High-Throughput drug screen in 47 multiple myeloma cell lines against the NCATS MIPE library collection: Karpas25_ECACC cell viability assay (AID 1918968; also: nearly all actives have a fitted effect of over 35% in size)
How it was run: as §2

[14] = Quantitative High-Throughput drug screen in 47 multiple myeloma cell lines against the NCATS MIPE library collection: KMS12BM_JCRB cell viability assay (AID 1918971); also: nearly all actives have a fitted effect of over 35% in size
How it was run: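 We plated 500 myeloma cells per well, pinned in MIPE 4.0 compounds, and incubated for 48 hours at 37C. ATP was then quantified with CellTiter-Glo, with DMSO and media-only wells defining 100% and 0%.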

[15] = Quantitative High-Throughput drug screen in 47 multiple myeloma cell lines against the NCATS MIPE library collection: KMS27_JCRB cell viability assay (AID 1918970); conditions: KMS27 myeloma cells, CellTiter-Glo ATP viability, 48 h; viability (% of DMSO): at 45.8 µM (top of the series); also: nearly all actives have a fitted effect of over 30% in size
How it was run: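 ATP-based viability (CellTiter-Glo luminescence) is measured in cells treated 48 h with approved and investigational drugs at 37 °C. Controls are DMSO-only wells for full viability and media-only wells for none.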

[16] = Quantitative High-Throughput drug screen in 47 multiple myeloma cell lines against the NCATS MIPE library collection: ARP1_JJKsccF8 cell viability assay (AID 1918928; also: nearly all actives have a fitted effect of over 40% in size)
How it was run: as §3

[17] = Quantitative High-Throughput drug screen in 47 multiple myeloma cell lines against the NCATS MIPE library collection: H1112_PLB cell viability assay (AID 1918967; also: nearly all actives have a fitted effect of over 30% in size)
How it was run: as §2
Potency is read from the fitted curve at half-maximal effect.

Structure (SMILES)	Potency [1]	Potency [2]	Potency [3]	Potency [4]	Potency [5]	Potency [6]	Potency [7]	Potency [8]	Potency [9]	Potency [10]	Potency [11]	Potency [12]	Potency [13]	Potency [14]	Potency [15]	Potency [16]	Potency [17]
CN[C@@H]1[C@@H](O)[C@@H](O[C@@H]2[C@@H](O)[C@H](O[C@H]3O[C@H](CN)[C@@H](O)[C@H](O)[C@@H]3O)[C@@H](N)C[C@@H]2NC(=O)[C@@H](O)CN)OC[C@]1(C)O	inactive	inactive	inactive	inactive	inactive	inactive	inactive	inactive	inactive								
CCNC(=O)[C@H]1O[C@@H](n2cnc3c(N)nc(NCCc4ccc(CCC(=O)O)cc4)nc32)[C@H](O)[C@H]1O	inactive	0.0332 µM (active)	0.105 µM (active)	inactive	inactive	inactive	0.0296 µM (active)	inactive	0.209 µM (active)	0.0469 µM (active)	inactive	0.059 µM (active)	0.105 µM (active)	3.32 µM (active)			
C[C@]12C=CC(=O)C=C1CC[C@@H]1[C@@H]2[C@@H](O)C[C@@]2(C)[C@@H]1CC[C@]2(O)C(=O)CO	inactive	inactive			inactive	0.209 µM (active)			5.9 µM (active)		inactive		0.296 µM (active)	11.8 µM (active)	inactive		
CC(C)[C@H](O)C(=O)N[C@@H](C)C(=O)N[C@@H]1C(=O)N(C)CCc2ccccc21	inactive		inactive	inactive	inactive	inactive	0.0021 µM (active)	inactive		inactive	inactive				inactive	inactive	inactive
O=C(O)c1nc(=O)[nH]c(=O)[nH]1	inactive	inactive	inactive		inactive	inactive			inactive				inactive			inactive	inactive
COc1ccc(-c2oc3c(CC=C(C)C)c(O)cc(O)c3c(=O)c2O)cc1	20.9 µM (active)	18.7 µM (active)		inactive	inactive	inactive		inactive	16.6 µM (active)		inactive		14.8 µM (active)		inactive		16.6 µM (active)
Cc1ccc(C2=Nc3ccc(Cl)cc3OC2)cc1	4.69 µM (active)	inactive	1.18 µM (active)		inactive	3.32 µM (active)					inactive	5.26 µM (active)	3.72 µM (active)				inactive
CN1C(=O)C[C@H](C(=O)N[C@@H](Cc2cnc[nH]2)C(=O)N2CCC[C@@H]2C(N)=O)NC1=O	inactive	inactive		inactive	inactive					inactive				16.6 µM (active)			inactive
NCC1CCC(C(=O)O)CC1 (configuration not stated)	inactive	inactive	inactive		inactive	inactive			inactive	4.18 µM (active)	inactive		inactive	inactive	inactive	inactive	inactive
CC(C)C[C@@H](N)[C@H](O)C(=O)N[C@H](C(=O)N[C@H](C(=O)N[C@@H](CC(=O)O)C(=O)O)C(C)C)C(C)C	inactive	inactive	inactive		inactive	inactive	inactive	inactive			20.9 µM (active)			inactive	inactive	inactive	
CCC[C@H](N[C@@H](C)C(=O)N1[C@@H]2CCCC[C@H]2C[C@H]1C(=O)O)C(=O)OCC	inactive	inactive							inactive		14.8 µM (active)		inactive		14.8 µM (active)	inactive	inactive
OCCn1cc(-c2ccc3c(c2)CCC3=NO)c(-c2ccncc2)n1	inactive	inactive		13.2 µM (active)			8.33 µM (active)				inactive	inactive	23.5 µM (active)	inactive		inactive	
CN(C)N=Nc1nc[nH]c1C(N)=O	inactive	inactive	inactive	0.187 µM (active)		0.935 µM (active)			2.64 µM (active)		inactive		inactive	inactive			inactive
CC=C(C(=CC)c1ccc(O)cc1)c1ccc(O)cc1	20.9 µM (active)	inactive	16.6 µM (active)		16.6 µM (active)	20.9 µM (active)			16.6 µM (active)	inactive				16.6 µM (active)	11.8 µM (active)		
C[C@@H](O[C@H]1OCCN(Cc2n[nH]c(=O)[nH]2)[C@@H]1c1ccc(F)cc1)c1cc(C(F)(F)F)cc(C(F)(F)F)c1	29.6 µM (active)		5.9 µM (active)	inactive					20.9 µM (active)		23.5 µM (active)			18.7 µM (active)	inactive	26.4 µM (active)	
O=C(O)c1ccc(O)c2ncc(N3CCOCC3)cc12	inactive	inactive	20.9 µM (active)					20.9 µM (active)	inactive	inactive	18.7 µM (active)		18.7 µM (active)		23.5 µM (active)		
